Source: PubChem BioAssay
hDAT+cocaine: modulates human dopamine transporter uptake under cocaine; Q01959; LLC-PK1 hDAT cells, [14C]-dopamine uptake with cocaine IC80; actives deviate in either direction; B-score at 10 µM; hit rate 1.3% among 110,000; AID 449768;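 active = Z score or B-score, a plate-position-corrected score, falls beyond the plate's 99.7% confidence bounds, in either direction; inactive = both scores lie inside the 99.7% bounds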;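 also: scored against the spread of the other compound wells on the same plate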
Plk1 PBD FP: inhibitors of human Plk1 polo box domain binding; Plk1 PBD phosphopeptide binding, fluorescence polarization; AID 693; P53350; inhibition, %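 (tested at about 20 µM)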; hit rate 0.13% among 97,000; in the data active = inhibition above about 34%, passing the limit was not always enough
Target sequence (P53350 whole entry, looked up, the tested form may be a part): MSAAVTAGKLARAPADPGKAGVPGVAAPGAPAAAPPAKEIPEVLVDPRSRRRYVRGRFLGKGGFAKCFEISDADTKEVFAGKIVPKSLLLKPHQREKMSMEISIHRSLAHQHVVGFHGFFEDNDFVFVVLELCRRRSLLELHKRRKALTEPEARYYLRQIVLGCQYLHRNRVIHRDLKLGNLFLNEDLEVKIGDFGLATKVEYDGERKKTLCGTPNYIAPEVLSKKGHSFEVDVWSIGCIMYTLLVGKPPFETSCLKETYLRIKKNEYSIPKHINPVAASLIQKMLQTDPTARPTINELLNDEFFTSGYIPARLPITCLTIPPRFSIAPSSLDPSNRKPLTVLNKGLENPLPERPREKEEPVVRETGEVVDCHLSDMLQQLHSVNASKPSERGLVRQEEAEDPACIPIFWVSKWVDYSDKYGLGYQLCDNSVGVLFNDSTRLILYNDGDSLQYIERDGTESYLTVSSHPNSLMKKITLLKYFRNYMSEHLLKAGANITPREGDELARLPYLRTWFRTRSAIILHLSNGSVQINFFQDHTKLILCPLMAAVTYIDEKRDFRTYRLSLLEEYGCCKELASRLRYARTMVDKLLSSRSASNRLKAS
PLK1 kinase inh: inhibitors of human PLK1 kinase; P53350; recombinant PLK1 kinase, TR-FRET peptide phosphorylation; inhibition, % at 10 µM; hit rate 0.53% among 97,000;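 active = inhibition of 50% or more in the single-concentration screen; inactive = inhibition below 50%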;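 also: 0% = DMSO max control and 100% = H-89 dihydrochloride min control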
Cav32 inh: blocks human Cav3.2 T-type calcium channel; Cav3.2-expressing cells, Fluo-4 calcium fluorescence FDSS; stronger effect = lower value; B-score at 10 µM; O95180; AID 449739; hit rate 4% among 100,000;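 active = single-dose well whose peak fluorescence ratio is a statistical outlier from its plate by either plate-standardised score or position-corrected B-score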
SDO1 yeast rescue: compounds rescuing growth of sdo1-depleted yeast, bone marrow failure model; S. cerevisiae sdo1-depleted JHY4D growth rescue, OD600 30 h; stronger effect = higher value; pdr5 snq2 efflux-pump mutant strain; hit rate 0.21% among 140,000; z-score at 10 µM; AID 817;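 active = z-score above 3 at both the 24 hr and the 30 hr optical density reads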;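 also: z-score against mean and SD of all compound wells on the same plate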
PTK2B oligo ant: antagonists of human Pyk2 oligomerization. Q14289. Q293 cells, Pyk2 FERM NanoBiT luminescence; stronger effect = lower value. z-score (the deposit names both 25 µM and 10 µM). hit rate 0.83% among 99,000. AID 1347419;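 active = Z-score of -3 or lower, scaled per plate to the spread of control and sample wells; inactive = z-score above -3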;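 also: negative z-score means lost luminescence so less FERM oligomerization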
Active calls of the source: *. This is a sample that favours compounds with a hit; in the whole collection about 4.7% have one here.

Results for COc1cc(C)c(C(C)C)cc1S(=O)(=O)N1CCN(C)CC1 ?
hDAT+cocaine: 0.95; Plk1 PBD FP: -8; PLK1 kinase inh: -12; Cav32 inh: 0.009; SDO1 yeast rescue: 1.3; PTK2B oligo ant: 0.87

How did CCOC(=O)N1CCN(C(=O)C2CCN(Cc3nc(-c4ccccc4C)oc3C)CC2)CC1 do in these assays?
Plk1 PBD FP: 13; PLK1 kinase inh: 68*; SDO1 yeast rescue: 0.57

How did CSCCC(NS(=O)(=O)c1ccc(Cl)cc1)C(=O)OCC(=O)NC1CC1 (stereo not given) do in these assays?
hDAT+cocaine: -1.3; Plk1 PBD FP: -7; PLK1 kinase inh: 8; Cav32 inh: -0.23; SDO1 yeast rescue: 0.52; PTK2B oligo ant: 0.49

Results for Cc1ccc(-c2csc3ncnc(Sc4nnc(CN5CCCCCC5=O)o4)c23)cc1 ?
hDAT+cocaine: 1.3; Plk1 PBD FP: -19; PLK1 kinase inh: 10; Cav32 inh: -6.7*; SDO1 yeast rescue: -1.8; PTK2B oligo ant: -2.9

What do the screens show for `CCCOc1ccccc1NC(=O)c1c(-c2ccccc2)noc1C`?
hDAT+cocaine: -0.023; Plk1 PBD FP: 0; PLK1 kinase inh: -11; Cav32 inh: -4.8*; SDO1 yeast rescue: 0.46

What do the screens show for `COc1ccc(CNC(=O)c2csc(Cc3ccc(OC)cc3)n2)cc1`?
hDAT+cocaine: 1.5; Plk1 PBD FP: 1; PLK1 kinase inh: -8; Cav32 inh: -7.9*; SDO1 yeast rescue: -0.28; PTK2B oligo ant: -1.9

What do the screens show for `Cc1cccc(NC(=O)c2nc(-c3ccccc3)n(-c3ccccc3)n2)c1C`?
hDAT+cocaine: 2.2; Plk1 PBD FP: -45; PLK1 kinase inh: -11; Cav32 inh: -6.6*; SDO1 yeast rescue: -1.3; PTK2B oligo ant: -2.2

Results for S=C(NCCN1CCOCC1)Nc1ccccc1Cl ?
SDO1 yeast rescue: 0.48

What do the screens show for `CC1CCCN(c2nc3c(c(=O)[nH]c(=O)n3C)n2Cc2ccccc2Cl)C1` (stereo not given)?
hDAT+cocaine: 0.33; Plk1 PBD FP: -8; PLK1 kinase inh: -10; Cav32 inh: -6.1*; SDO1 yeast rescue: -1.6

What do the screens show for `Cc1ccc(C)c(Cn2cnc3c(cnn3C(C)(C)C)c2=O)c1`?
hDAT+cocaine: -0.028; Plk1 PBD FP: 11; PLK1 kinase inh: -8; Cav32 inh: -4.8*; SDO1 yeast rescue: -0.43; PTK2B oligo ant: -1.8

How did Cc1n[nH]c(C)c1N1C(=O)c2cccc3c(N4CCCCCC4)ccc(c23)C1=O do in these assays?
hDAT+cocaine: 1.4; Plk1 PBD FP: -182; PLK1 kinase inh: -104; Cav32 inh: -9.7*; SDO1 yeast rescue: -1.1; PTK2B oligo ant: 0.01

Results for O=C(/C=N/O)NCc1ccncc1 ?
hDAT+cocaine: 0.49; Plk1 PBD FP: -11; PLK1 kinase inh: 8; Cav32 inh: -8*; SDO1 yeast rescue: 0.8; PTK2B oligo ant: -0.03

What do the screens show for `COc1ccc(OCC(O)Cn2c(=N)n(Cc3ccccc3)c3ccccc32)cc1` (stereo not given)?
hDAT+cocaine: 0.62; Plk1 PBD FP: 14; PLK1 kinase inh: -7; SDO1 yeast rescue: 0.02; PTK2B oligo ant: 2.3

What do the screens show for `CC(C)C(c1nnnn1C(C)(C)C)N1CCN(c2cccc(Cl)c2)CC1` (stereo not given)?
hDAT+cocaine: -0.49; Plk1 PBD FP: 7; PLK1 kinase inh: 1; Cav32 inh: -3.2; SDO1 yeast rescue: -2.3; PTK2B oligo ant: -1.1

Results for C[C@H]1CC[C@@]2(O[C@H](CCO)C[C@H](O)[C@H]2O)O1 ?
hDAT+cocaine: -0.97; Cav32 inh: 0.24

How did CCOC(=O)c1c(N/N=C/c2ccncc2)n[nH]c1C do in these assays?
SDO1 yeast rescue: 0.15

Results for Cn1c(CSCc2ccccc2Cl)nnc1SCC(=O)Nc1nccs1 ?
hDAT+cocaine: 0.15; Plk1 PBD FP: -21; PLK1 kinase inh: 65*; Cav32 inh: -2.9; SDO1 yeast rescue: -0.27; PTK2B oligo ant: 0.73

How did Cc1cc(C(=O)CSc2nnc(-c3ccccc3F)o2)c(C)n1Cc1cccs1 do in these assays?
hDAT+cocaine: 0.82; Plk1 PBD FP: 4; PLK1 kinase inh: -8; Cav32 inh: -4.9*; SDO1 yeast rescue: -2; PTK2B oligo ant: -0.11

Results for COC(=O)c1ccc(CSc2nc3ccccc3c(=O)n2-c2ccc(OC)c(OC)c2)o1 ?
hDAT+cocaine: 3.5*; Plk1 PBD FP: -14; PLK1 kinase inh: -3; Cav32 inh: -1.2; SDO1 yeast rescue: -0.21; PTK2B oligo ant: -0.5

What do the screens show for `CCN(CC)c1ccc(/C=C/c2nc3ccccc3s2)cc1`?
hDAT+cocaine: 0.54; Plk1 PBD FP: -159; PLK1 kinase inh: -6; Cav32 inh: -3.9*; SDO1 yeast rescue: -1

Results for N=C1/C(=C\c2ccc(OCc3ccccc3)cc2)C(=O)N=C2SC(N3CCCC3)=NN12 ?
hDAT+cocaine: -0.88; Cav32 inh: -0.078

Results for Cc1cc2c(c(=O)n1Cc1ccccn1)C(c1ccc3c(c1)OCO3)C(C#N)=C(N)O2 (stereo not given) ?
hDAT+cocaine: 1.1; Cav32 inh: 0.7; SDO1 yeast rescue: 1.5; PTK2B oligo ant: -0.19

Results for COc1cccc(C(=O)Nc2cc(NC(=O)c3ccco3)ccc2OC)c1 ?
hDAT+cocaine: 2.6; Plk1 PBD FP: -19; PLK1 kinase inh: -13; Cav32 inh: -0.14; SDO1 yeast rescue: 1.1; PTK2B oligo ant: -0.19

Results for CCOC(=O)CSc1nc2c(sc(=S)n2-c2ccccc2OC)c(=O)n1Cc1ccco1 ?
hDAT+cocaine: -4.3*; Plk1 PBD FP: -11; PLK1 kinase inh: -10; Cav32 inh: -5.6*; SDO1 yeast rescue: -0.77; PTK2B oligo ant: -0.4

Results for CCN(CC)S(=O)(=O)c1ccc2c(c1)nc(CCC(=O)Nc1ccccc1Cc1ccccc1)n2CC ?
hDAT+cocaine: 0.12; Plk1 PBD FP: -2; PLK1 kinase inh: -11; Cav32 inh: -4.4*; SDO1 yeast rescue: -0.66; PTK2B oligo ant: -0.63

How did Cc1ccccc1NS(=O)(=O)c1cc(C(=O)Nc2ccccc2-c2ccccc2)ccc1Cl do in these assays?
hDAT+cocaine: 0.53; Plk1 PBD FP: 10; PLK1 kinase inh: -11; Cav32 inh: -3.4*; SDO1 yeast rescue: -1.2; PTK2B oligo ant: -1.3

How did Cc1ccc(C)c2[nH]c(=O)c(CN(CCN3CCCC3)C(=O)Nc3cccc(Cl)c3)cc12 do in these assays?
hDAT+cocaine: -0.22; Plk1 PBD FP: -17; PLK1 kinase inh: -16; Cav32 inh: -7.6*; SDO1 yeast rescue: -1.2; PTK2B oligo ant: 2.3

How did CCNS(=O)(=O)c1cccc(C(=O)c2c(C)cc3ccccn23)c1 do in these assays?
SDO1 yeast rescue: -0.59

How did Cc1ccc(NC(=O)c2ccc(OC(=O)COc3cccc(Cl)c3)cc2)cc1 do in these assays?
SDO1 yeast rescue: -0.91
